Data as given in PubChem BioAssay AID493231 (Broad Institute, 2011).
Results with a measured potency or affinity are listed apart. Active and inactive are the calls of the source. How the calls were made is not given here.

molecular target: Acyl-homoserine lactone acylase PvdQ (Pseudomonas aeruginosa (strain ATCC 15692 / DSM 22644 / CIP 104116 / JCM 14847 / LMG 12228 / 1C / PRS 101 / PAO1)) (UniProt Q9I194); test: P. aeruginosa PvdQ acylase inhibitors, dose response, biochemical, fluorescence, plate reader and imaging, cherry-picks (AID 493231); conditions: purified PvdQ acylase, fluorogenic substrate; series mostly up to 10 µM;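 further: more negative values mean stronger inhibition of the acylase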
Sequence (Q9I194 whole entry, looked up): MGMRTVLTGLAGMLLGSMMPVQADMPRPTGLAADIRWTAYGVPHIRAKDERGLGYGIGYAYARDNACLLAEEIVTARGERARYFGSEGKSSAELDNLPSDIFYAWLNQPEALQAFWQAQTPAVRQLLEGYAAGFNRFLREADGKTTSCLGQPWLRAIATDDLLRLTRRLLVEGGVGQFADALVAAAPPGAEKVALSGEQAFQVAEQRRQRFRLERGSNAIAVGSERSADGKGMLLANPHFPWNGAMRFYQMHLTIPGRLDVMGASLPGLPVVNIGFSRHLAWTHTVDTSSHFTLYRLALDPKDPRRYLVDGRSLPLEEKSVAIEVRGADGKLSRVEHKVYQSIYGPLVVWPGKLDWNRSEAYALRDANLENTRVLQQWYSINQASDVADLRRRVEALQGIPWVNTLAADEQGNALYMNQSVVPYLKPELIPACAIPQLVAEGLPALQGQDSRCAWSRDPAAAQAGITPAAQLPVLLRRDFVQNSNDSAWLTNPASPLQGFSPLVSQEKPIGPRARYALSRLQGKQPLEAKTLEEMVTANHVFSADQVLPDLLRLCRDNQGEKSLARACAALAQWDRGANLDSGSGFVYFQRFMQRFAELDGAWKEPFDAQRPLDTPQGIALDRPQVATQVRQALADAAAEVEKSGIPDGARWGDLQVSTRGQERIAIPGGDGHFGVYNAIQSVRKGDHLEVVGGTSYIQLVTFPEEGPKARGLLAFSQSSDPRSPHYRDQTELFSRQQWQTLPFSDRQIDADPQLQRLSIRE

outcome, inactive:
O=C1OC(Nc2ccc3c(c2)OCO3)c2ccccc21 (stereo not drawn), Cn1c(=O)c2[nH]c(-c3ccccc3)c(O)c2n(C)c1=O, CCC(=O)N1N=C(c2ccc(C)o2)CC1c1ccc(N(C)C)cc1 (stereo not drawn), COCCCNC(=O)CC1C[C@H](C(=O)N2CCCCC2)[C@@]2(CCc3ccccc3)c3[nH]c4ccc(OC)cc4c3CCN2C1=O (stereo partly drawn), O=C(/C=C/c1ccc(Cl)c([N+](=O)[O-])c1)c1ccc(O)cc1, Cc1cc(C)cc(NC(=O)C(OC(=O)c2cccs2)c2ccccc2)c1 (stereo not drawn), OC(CN1CCOCC1)Cn1c(-c2cccc(Cl)c2)nc2ccccc21 (stereo not drawn), CCN(c1ccc(NC(=O)CCNC(=O)c2ccco2)cc1)C(C)C, Cc1cc(C(=O)Nc2ccc(F)c(Cl)c2)on1, Nc1nc(-c2ccc(Cl)cc2)nn1C(=O)c1ccco1, COCCCNC(=O)c1cc(S(=O)(=O)NCCCN2CCCC2=O)ccc1Cl, Cc1cc(C)cc(N2C(=O)CC(Sc3ccccc3C(=O)O)C2=O)c1 (stereo not drawn), Cc1ccc2[nH]c(=O)c3cc(C(=O)NC(C)C)sc3c2c1, CN(c1ccc(C(=O)NC2CC3CCC2C3)cc1)S(C)(=O)=O (stereo not drawn), O=[N+]([O-])c1nn(-c2ccc(Cl)cc2)n(O)c1=NCc1ccccc1, COc1ccc(S(=O)(=O)NCCc2ccccc2)c2cccnc12, N#C/C(=C\c1ccco1)c1nc2ccccc2s1, CS(=O)(=O)N(CC(=O)Nc1ccccc1C(=O)N1CCOCC1)c1ccccc1
